Bioassay records: PubChem BioAssay, several laboratories
CYP2C9 inh – human CYP2C9 inhibition; P11712; CYP2C9 Supersomes, luciferin-H conversion, luminescence; inhibition, % at 5 µM; 20% of 96,000 active;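 active means blocking of liver enzyme CYP2C9 beyond about 50% at 5 µM, limit read from the data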
Target sequence (P11712 whole entry, looked up): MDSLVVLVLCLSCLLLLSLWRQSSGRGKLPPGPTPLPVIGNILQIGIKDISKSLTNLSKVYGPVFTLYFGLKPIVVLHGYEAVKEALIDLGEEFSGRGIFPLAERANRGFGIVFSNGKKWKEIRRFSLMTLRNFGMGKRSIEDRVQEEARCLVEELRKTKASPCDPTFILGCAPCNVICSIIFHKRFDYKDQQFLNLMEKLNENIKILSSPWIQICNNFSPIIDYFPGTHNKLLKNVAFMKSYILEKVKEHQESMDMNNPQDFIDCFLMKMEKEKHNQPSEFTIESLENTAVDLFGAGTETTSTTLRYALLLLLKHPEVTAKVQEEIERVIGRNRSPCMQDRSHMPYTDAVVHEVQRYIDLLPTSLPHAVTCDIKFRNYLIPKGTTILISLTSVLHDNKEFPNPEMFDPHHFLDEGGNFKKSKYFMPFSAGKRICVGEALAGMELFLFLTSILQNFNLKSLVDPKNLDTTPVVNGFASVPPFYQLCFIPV
MRP resist rev – compounds reversing MRP-mediated drug resistance; H69AR cells + 2 uM doxorubicin, CellTiter-Glo, 72 h; differential viability (reversal), % at 10 µM; 0.04% of 85,000 active; AID 602;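 active means viability drop by adding the cancer drug above about 55%, with treated viability meeting a 40% cutoff, limit read from the data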;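 further: viability without doxorubicin minus viability with 2 µM doxorubicin for each compound; larger differential means the compound sensitizes cells more to doxorubicin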
MRP-1 activ – activators of MRP-1 | AID 799 | 0.61% of 140,000 active | H69AR cells + doxorubicin, viability rescue, CellTiter-Glo | viability increase, % at 10 µM;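 active means viability gain under doxorubicin at or above a set limit, the compound median plus 3 SD, cut at about 4.7% in these data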;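 further: MRP-1 overexpressing cells given doxorubicin 25 µM after compound pretreatment; 18-22 h compound pretreatment then 72 h with doxorubicin before readout; 0% = doxorubicin-only wells and 100% = vehicle-treated cells without doxorubicin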
CYP2C19 inhib – blocks human cytochrome P450 2C19. 21% of 96,000 active. AID 778. P33261. inhibition, % at 5 µM. CYP2C19 Supersomes, luciferin-H EGE luminescence, 30 min;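 active means CYP2C19 inhibition above a set limit at 5 µM in the primary screen, cut at about 50% in these data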;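 further: plate controls were negative control wells for no effect and 2.5 mM tranylcypromine positive control for full effect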
CYP2C9 activ – activators of human CYP2C9; activation factor at 5 µM; recombinant CYP2C9, luciferin-H conversion, luminescence; hits give high values; factor 1 = untreated enzyme, 0 = blocked; 1.4% of 96,000 active; P11712;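 active means activation factor of 2 or more for CYP2C9 at a 5 µM dose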;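 further: 0 = sulfaphenazole-blocked wells and 1 = vehicle-only wells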
CYP2C19 act – activators of human cytochrome P450 2C19 | P33261 | 96,000 tested, under 10 active | AID 1025 | activation factor at 5 µM | recombinant CYP2C19, luciferin-H EGE luminescence; hits give high values; 0 = fully inhibited enzyme, 1 = untreated enzyme;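 active means activation factor of at least 2 at 5 µM in the primary screen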;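 further: 0 = wells with 2.5 mM tranylcypromine and 1 = vehicle-only wells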
An asterisk follows results filed as active; nt = no result shown. A selection: hits, their analogues and other compounds. The true share with any hit is near 21%.

SMILES | CYP2C9 inh | MRP resist rev | MRP-1 activ | CYP2C19 inhib | CYP2C9 activ | CYP2C19 act
O=C1Nc2cccnc2Sc2ccccc21 | -5 | -12 | -1 | 1 | 1.1 | 1
CC(C)(C)C(=O)Nc1nc(-c2ccc3c(c2)OCO3)cs1 | 94* | 5 | 1 | 92* | 0.1 | 0.1
CC(C)CNS(=O)(=O)c1ccc(CCC(=O)Nc2ccc3c(c2)OCCO3)cc1 | 58* | nt | -4 | 39 | 0.4 | 0.6
COC(=O)c1ccc(OCC(O)CN(CC(C)C)CC(C)C)cc1 (centres undefined) | 71* | 11 | -1 | 74* | 0.3 | 0.3
CCC(CC)C(=O)NCCc1cc2ccc(OC)cc2[nH]c1=O | 9 | 8 | 1 | 2 | 0.9 | 1
CN(C)P(=NC(=O)COc1ccc(Cl)cc1Cl)(N(C)C)N(C)C | 3 | 3 | 0 | 92* | 1 | 0.1
CC(C)N1CC(O)=C(c2nc3ccccc3[nH]2)C1=N | -2 | 2 | -1 | 54* | 1 | 0.5
Cc1cc2oc(=O)cc(CN3CCN(Cc4ccc5c(c4)OCO5)CC3)c2cc1C | nt | -17 | -1 | nt | nt | nt
CC(SCc1ccccc1)C(=O)N/N=C/c1cc2c(cc1Br)OCO2 (centres undefined) | 70* | nt | 0 | 35 | 0.3 | 0.6
CCCn1c(=O)c2ccccc2n2c(SCC(=O)c3ccccc3)nnc12 | 55* | -7 | -3 | 38 | 0.4 | 0.6
CCN(CC(=O)Nc1ccc2c(c1)OCCO2)C(=O)CC1CCCC1 | 44 | nt | 0 | 41 | 0.6 | 0.6
c1ccc(CNc2nc3ccccc3[nH]2)cc1 | 2 | -7 | -2 | 48 | 1 | 0.5
CCOc1ccc(C(=O)NC(=S)Nc2ccccc2N2CCOCC2)cc1Br | nt | nt | 0 | nt | nt | nt
CCOc1ccc(C2c3cc(OC)c(OC)cc3CC(=O)N2c2ccc(OC)cc2)cc1 (centres undefined) | 35 | nt | -4 | 27 | 0.6 | 0.7
O=c1c2ccccc2c(-c2ccccc2)nn1-c1cc(Cl)ccc1[N+](=O)[O-] | 29 | nt | 0 | 61* | 0.7 | 0.4
Cn1cccc1/C=N/NC(=O)c1cccc(OC(F)(F)C(F)F)c1 | nt | nt | -1 | nt | nt | nt
N#Cc1cc2c(nc1SCC(=O)Nc1nccs1)CCCCC2 | 54* | -4 | -1 | 6 | 0.5 | 0.9
O=C1N(Cc2ccccc2F)c2ccccc2C12OCCCO2 | -39 | 9 | 0 | 57* | 1.4 | 0.4
CCOC(=O)Cc1csc(NC(=O)COc2ccc(N(C)S(=O)(=O)c3cccs3)cc2)n1 | 95* | -8 | -1 | 96* | 0.1 | 0
Nc1ccccc1C(=O)Nc1cccc(C(=O)O)c1 | 14 | nt | 0 | 59* | 0.9 | 0.4
O=C(CC(c1ccccc1)c1cc(Br)ccc1O)NCCN1CCOCC1 (centres undefined) | 56* | 21 | -3 | 85* | 0.4 | 0.2
CCCn1c(=O)c2ccccc2n2c(SCCOc3ccc(Cl)cc3)nnc12 | -4 | -8 | -2 | 17 | 1 | 0.8
COc1cccc(-c2nnc3sc(-c4ccc(Cl)cc4)nn23)c1 | 66* | 7 | nt | 36 | 0.3 | 0.6
CC(=O)Nc1cccc(N(C)C)c1 | -1 | -1 | 0 | -1 | 1 | 1
CCOc1nc(Nc2ccc(OC)c(Cl)c2)nc(OCC)n1 | 8 | -26 | -2 | 5 | 0.9 | 0.9
SMILES | CYP2C9 inh | MRP resist rev | MRP-1 activ | CYP2C19 inhib | CYP2C9 activ | CYP2C19 act
C/C(NCCN1CCOCC1)=C(\C#N)C(N)=O | nt | -10 | -2 | nt | nt | nt
CN(C)CCCNC(NC(=O)c1cccs1)C(Cl)(Cl)Cl (centres undefined) | nt | nt | 0 | nt | nt | nt
CCc1ccc(/C=C2/SC(=S)N(CC(=O)Nc3nc4ccccc4s3)C2=O)cc1 | 53* | nt | 3 | 15 | 0.5 | 0.9
NC(=O)C1CCN(C(=O)C2c3ccccc3C(=O)N3CCc4ccccc4C23)CC1 (centres undefined) | 18 | -2 | -2 | -4 | 0.8 | 1
CC(C)CCNC(=O)COc1ccc2c(c1)C(=O)CC(C)(C)O2 | 80* | 5 | 0 | 74* | 0.2 | 0.3
O=C(c1cc(C2CC2)nc2ccc(Br)cc12)N1N=C(C(F)F)CC1(O)C(F)F (centres undefined) | nt | -16 | -7 | nt | nt | nt
Cc1ccc(C(=O)c2c(NC(=O)c3ccccc3C)sc(C)c2C)cc1 | 78* | nt | -1 | 30 | 0.2 | 0.7
c1ccc(CSc2nnc(-c3c[nH]c4ccccc34)o2)cc1 | 0 | -1 | 2 | -10 | 1 | 1.1
Cn1cc(Br)c(C(=O)N2CCc3ccccc32)n1 | nt | nt | -2 | nt | nt | nt
COc1ccc(NS(=O)(=O)c2ccc(NS(=O)(=O)c3ccc(SC)cc3)cc2)c(OC)c1 | 83* | -22 | -1 | 20 | 0.2 | 0.8
N#Cc1ccc(NC(=O)c2cc3cc4c5c(c3oc2=N)CCCN5CCC4)cc1 | nt | -6 | nt | nt | nt | nt
CCCc1cc(=O)n2[nH]c(CCc3ccccc3)nc2n1 | 52* | 4 | -3 | 6 | 0.5 | 0.9
CCN(C(=O)c1ccco1)c1nnc(-c2ccc(OC)cc2)s1 | nt | -6 | -5 | nt | nt | nt
Cc1ccccc1NC(=O)c1ccccc1NC(=O)CCC(=O)O | nt | nt | -2 | nt | nt | nt
O=C(COC(=O)COc1ccc(Cl)cc1)NCc1cccs1 | nt | nt | 0 | nt | nt | nt
CCCC(C)C(=O)NCc1ccc2c(c1)OCO2 (centres undefined) | 28 | 4 | -1 | 32 | 0.7 | 0.7
Cc1ccc(OCCCC(=O)Nc2nncs2)cc1 | 74* | 18 | -1 | 88* | 0.3 | 0.1
Cc1ccc(SCc2nc3ccccc3[nH]2)cc1 | 50 | nt | -1 | 89* | 0.5 | 0.1
Cc1ccc(N(C(=O)Nc2ccccc2)C2=NCC(C)S2)cc1 (centres undefined) | 86* | 11 | -1 | 71* | 0.1 | 0.3
Cn1c(=O)c2cn(Cc3ccc(Cl)cc3)cc2n(C)c1=O | 58* | 6 | -2 | 63* | 0.4 | 0.4
CS(=O)(=O)N1CCCC(C(=O)NCc2ccco2)C1 (centres undefined) | -14 | -7 | 1 | -18 | 1.1 | 1.2
CCCCSc1nnc(CNC(=O)C23CC4CC(CC(C4)C2)C3)n1Cc1ccccc1 | nt | nt | -2 | nt | nt | nt
CC(C)c1cc(C(=O)Nc2cccc(C(F)(F)F)c2)no1 | 16 | -1 | -1 | 12 | 0.8 | 0.9
O=C(NNC(=O)c1ccc(F)cc1)C(=O)N1CCCCC1 | nt | nt | -1 | nt | nt | nt
O=c1[nH]c(SCc2nc3ccccc3c(=O)n2-c2ccccc2C(F)(F)F)nc2ccccc12 | nt | nt | -4 | nt | nt | nt
